# Results from PubChem BioAssay AID1159580 (chemical genetic matrix, 2015).
# Where “and” joins values, the source holds several entries; their conditions need not be identical. Identical values can stand only once. Out of some 5,500 compounds screened, about 2,000 (36%) were called active. Another 18% or so got no clear call; they are omitted. This is one part of the list. A number with no mark means an inactive call. No stated cut-off is given here; in the data, active means normalized growth mostly below about 0.91 (no sharp cut-off); inconclusive means no clear call, values can overlap the other calls; inactive means mostly above about 0.92.
# Assay: chemical genetic growth profiling, strain panel (AID 1159580);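 further: tested at 20 µM; growth read once vehicle control cultures reached saturation at 30 °C; 1 = growth at the plate median or of vehicle wells; lower values mean less growth of the strain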
# Conditions: growth OD
smiles,measurement,setting,value
COc1ccc(-c2cc(=O)c3c(O)cc(O)cc3o2)cc1O,normalized growth,"S. cerevisiae deletion strains, locus YAL013W, strain DEP1, hits give low values",1
same,normalized growth,"S. cerevisiae deletion strains, locus YBR021W, strain FUR4, hits give low values",0.985
same,normalized growth,"S. cerevisiae deletion strains, locus YBR229C, strain ROT2, hits give low values",0.987
same,normalized growth,"S. cerevisiae deletion strains, locus YCL029C, strain bik1, hits give low values",0.997
same,normalized growth,"S. cerevisiae deletion strains, locus YDL035C, strain GPR1, hits give low values",0.983
same,normalized growth,"S. cerevisiae deletion strains, locus YDL074C, strain BRE1, hits give low values",0.969
same,normalized growth,"S. cerevisiae deletion strains, locus YDL101C, strain DUN1, hits give low values",0.998
same,normalized growth,"S. cerevisiae deletion strains, locus YDL134C, strain PPH21, hits give low values",0.993
same,normalized growth,"S. cerevisiae deletion strains, locus YDL185W, strain tfp1, hits give low values",1.01
same,normalized growth,"S. cerevisiae deletion strains, locus YDL192W, strain arf1, hits give low values",0.999
same,normalized growth,"S. cerevisiae deletion strains, locus YDR101C, strain arx1, hits give low values",0.98
same,normalized growth,"S. cerevisiae deletion strains, locus YDR150W, strain NUM1, hits give low values",1
same,normalized growth,"S. cerevisiae deletion strains, locus YDR162C, strain NBP2, hits give low values",0.961
same,normalized growth,"S. cerevisiae deletion strains, locus YDR318W, strain mcm21, hits give low values",0.995
same,normalized growth,"S. cerevisiae deletion strains, locus YDR388W, hits give low values",0.993
same,normalized growth,"S. cerevisiae deletion strains, locus YDR502C, strain sam2, hits give low values",0.975
same,normalized growth,"S. cerevisiae deletion strains, locus YEL061C, strain CIN8, hits give low values",0.994
same,normalized growth,"S. cerevisiae deletion strains, locus YER110C, hits give low values",1
same,normalized growth,"S. cerevisiae deletion strains, locus YER155C, strain BEM2, hits give low values",1
same,normalized growth,"S. cerevisiae deletion strains, locus YER167W, strain BCK2, hits give low values",0.997
same,normalized growth,"S. cerevisiae deletion strains, locus YGL078C, strain dbp3, hits give low values",0.989
same,normalized growth,"S. cerevisiae deletion strains, locus YGL086W, strain mad1, hits give low values",0.981
same,normalized growth,"S. cerevisiae deletion strains, locus YGL248W, strain PDE1, hits give low values",0.997
same,normalized growth,"S. cerevisiae deletion strains, locus YGR078C, strain PAC10, hits give low values",0.952
same,normalized growth,"S. cerevisiae deletion strains, locus YGR135W, strain pre9, hits give low values",0.962
same,normalized growth,"S. cerevisiae deletion strains, locus YGR229C, strain SMI1, hits give low values",0.937
same,normalized growth,"S. cerevisiae deletion strains, locus YGR252W, strain gcn5, hits give low values",0.96
same,normalized growth,"S. cerevisiae deletion strains, locus YHR030C, strain SLT2, hits give low values",0.997 and 1.02
same,normalized growth,"S. cerevisiae deletion strains, locus YHR079C, strain IRE1 (second series), hits give low values",0.983
same,normalized growth,"S. cerevisiae deletion strains, locus YHR079C, strain IRE1, hits give low values",1.01
same,normalized growth,"S. cerevisiae deletion strains, locus YHR094C, strain hxt1, hits give low values",1
same,normalized growth,"S. cerevisiae deletion strains, locus YHR129C, strain ARP1, hits give low values",0.989
same,normalized growth,"S. cerevisiae deletion strains, locus YHR200W, strain rpn10, hits give low values",0.99
same,normalized growth,"S. cerevisiae deletion strains, locus YIL066C, strain RNR3, hits give low values",0.987
same,normalized growth,"S. cerevisiae deletion strains, locus YIL073C, strain SPO22, hits give low values",1.02
same,normalized growth,"S. cerevisiae deletion strains, locus YIL125W, strain kgd1, hits give low values",0.995
same,normalized growth,"S. cerevisiae deletion strains, locus YIR030C, strain dcg1, hits give low values",0.991
same,normalized growth,"S. cerevisiae deletion strains, locus YJL095W, strain BCK1, hits give low values",0.944 and 0.996
same,normalized growth,"S. cerevisiae deletion strains, locus YJL134W, strain LCB3, hits give low values",0.998
same,normalized growth,"S. cerevisiae deletion strains, locus YJL168C, strain set2, hits give low values",0.998
same,normalized growth,"S. cerevisiae deletion strains, locus YJL187C, strain SWE1 (second series), hits give low values",0.967
same,normalized growth,"S. cerevisiae deletion strains, locus YJR043C, strain POL32, hits give low values",0.998
same,normalized growth,"S. cerevisiae deletion strains, locus YJR066W, strain TOR1, hits give low values",0.986
same,normalized growth,"S. cerevisiae deletion strains, locus YJR075W, strain HOC1, hits give low values",1.04
same,normalized growth,"S. cerevisiae deletion strains, locus YKL009W, strain mrt4, hits give low values",0.89
same,normalized growth,"S. cerevisiae deletion strains, locus YKL068W, hits give low values",0.968
same,normalized growth,"S. cerevisiae deletion strains, locus YKL085W, strain MDH1 (second series), hits give low values",0.913 (active)
same,normalized growth,"S. cerevisiae deletion strains, locus YKL085W, strain MDH1, hits give low values",0.913 (active)
same,normalized growth,"S. cerevisiae deletion strains, locus YKL190W, strain CNB1, hits give low values",0.993
same,normalized growth,"S. cerevisiae deletion strains, locus YKR001C, strain vps1, hits give low values",1
same,normalized growth,"S. cerevisiae deletion strains, locus YLR039C, strain RIC1, hits give low values",0.928
same,normalized growth,"S. cerevisiae deletion strains, locus YLR058C, strain SHM2, hits give low values",0.989
same,normalized growth,"S. cerevisiae deletion strains, locus YLR102C, strain apc9, hits give low values",0.995
same,normalized growth,"S. cerevisiae deletion strains, locus YLR113W, strain HOG1, hits give low values",0.888
same,normalized growth,"S. cerevisiae deletion strains, locus YLR262C, strain YPT6, hits give low values",0.921
same,normalized growth,"S. cerevisiae deletion strains, locus YLR268W, strain sec22, hits give low values",0.944
same,normalized growth,"S. cerevisiae deletion strains, locus YLR330W, strain CHS5, hits give low values",0.999
same,normalized growth,"S. cerevisiae deletion strains, locus YLR342W, strain FKS1 (second series), hits give low values",1.02
same,normalized growth,"S. cerevisiae deletion strains, locus YLR371W, strain rom2, hits give low values",0.99
same,normalized growth,"S. cerevisiae deletion strains, locus YLR418C, strain cdc73, hits give low values",0.925
same,normalized growth,"S. cerevisiae deletion strains, locus YML016C, strain PPZ1, hits give low values",0.991
same,normalized growth,"S. cerevisiae deletion strains, locus YML032C, strain rad52, hits give low values",1.01
same,normalized growth,"S. cerevisiae deletion strains, locus YML124C, strain tub3, hits give low values",0.988
same,normalized growth,"S. cerevisiae deletion strains, locus YMR078C, strain ctf18, hits give low values",1
same,normalized growth,"S. cerevisiae deletion strains, locus YMR223W, strain ubp8, hits give low values",0.993
same,normalized growth,"S. cerevisiae deletion strains, locus YMR263W, strain SAP30, hits give low values",0.982
same,normalized growth,"S. cerevisiae deletion strains, locus YMR307W, strain GAS1, hits give low values",1.08
same,normalized growth,"S. cerevisiae deletion strains, locus YNL067W, strain RPL9B, hits give low values",0.983
same,normalized growth,"S. cerevisiae deletion strains, locus YNL128W, strain TEP1, hits give low values",0.988
same,normalized growth,"S. cerevisiae deletion strains, locus YNL153C, strain GIM3, hits give low values",0.958
same,normalized growth,"S. cerevisiae deletion strains, locus YNL183C, strain NPR1, hits give low values",0.921
same,normalized growth,"S. cerevisiae deletion strains, locus YNL233W, strain BNI4, hits give low values",0.947
same,normalized growth,"S. cerevisiae deletion strains, locus YNL250W, strain rad50, hits give low values",1
same,normalized growth,"S. cerevisiae deletion strains, locus YNL271C, strain bni1, hits give low values",1
same,normalized growth,"S. cerevisiae deletion strains, locus YNL298W, strain CLA4, hits give low values",1.03
same,normalized growth,"S. cerevisiae deletion strains, locus YNL307C, strain MCK1, hits give low values",1
same,normalized growth,"S. cerevisiae deletion strains, locus YNL322C, strain KRE1, hits give low values",0.996
same,normalized growth,"S. cerevisiae deletion strains, locus YNR052C, strain pop2, hits give low values",0.994
same,normalized growth,"S. cerevisiae deletion strains, locus YOL006C, strain TOP1, hits give low values",0.973
same,normalized growth,"S. cerevisiae deletion strains, locus YOL012C, strain htz1",0.983
same,normalized growth,"S. cerevisiae deletion strains, locus YOL147C, strain pex11, hits give low values",0.992
same,normalized growth,"S. cerevisiae deletion strains, locus YOR061W, strain CKA2, hits give low values",1
same,normalized growth,"S. cerevisiae deletion strains, locus YOR069W, strain VPS5, hits give low values",0.998
same,normalized growth,"S. cerevisiae deletion strains, locus YOR136W, strain idh2, hits give low values",0.993
same,normalized growth,"S. cerevisiae deletion strains, locus YOR144C, strain elg1, hits give low values",0.997
same,normalized growth,"S. cerevisiae deletion strains, locus YOR184W, strain ser1, hits give low values",0.982
same,normalized growth,"S. cerevisiae deletion strains, locus YOR231W, strain MKK1, hits give low values",1.01
same,normalized growth,"S. cerevisiae deletion strains, locus YOR316C, strain cot1, hits give low values",0.989
same,normalized growth,"S. cerevisiae deletion strains, locus YPL055C, strain LGE1, hits give low values",0.97
same,normalized growth,"S. cerevisiae deletion strains, locus YPL241C, strain CIN2, hits give low values",1
same,normalized growth,"S. cerevisiae deletion strains, locus YPL256C, strain CLN2, hits give low values",0.993
same,normalized growth,"S. cerevisiae deletion strains, locus YPR119W, strain clb2, hits give low values",0.993
same,normalized growth,"S. cerevisiae deletion strains, locus YPR141C, strain kar3, hits give low values",1.01
same,normalized growth,"S. cerevisiae deletion strains, locus YPR163C, strain tif3, hits give low values",1.01
same,normalized growth,"S. cerevisiae deletion strains, locus YPR167C, strain met16, hits give low values",0.991
same,normalized growth,"S. cerevisiae deletion strains, strain wtn01, hits give low values",0.977
same,normalized growth,"S. cerevisiae strains, strain wild type, hits give low values",0.99
